Several values for one entry are separate records, joined by “and”; a condition that tells them apart may be missing. Equal entries are not always repeated. The campaign covered roughly 5,500 compounds. About 2,000 (36%) were called active. Inconclusive results (about 18%) are left out. No stated cut-off is given here; in the data, active means normalized growth mostly below about 0.91 (no sharp cut-off); inconclusive means no clear call, values can overlap the other calls; inactive means mostly above about 0.92. This is one part of the list.
Assay: chemical genetic growth profiling, strain panel (AID 1159580);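 further: tested at 20 µM; growth read once vehicle control cultures reached saturation at 30 °C; 1 = growth at the plate median or of vehicle wells; lower values mean less growth of the strain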
Details: S. cerevisiae deletion strains, growth OD

Measured: normalized growth

COC(=O)C1=COC(C)C2CN3CCC4(C(=O)Nc5ccccc54)C3CC12 (configuration not stated)
inactive: locus YAL021C, strain ccr4, active compounds read low 1.02 and 1.01 | locus YAL026C, strain drs2, active compounds read low 1.02 | locus YAL030W, strain snc1, active compounds read low 1.01 | locus YBL061C, strain skt5, active compounds read low 1.04 and 1.02 and 1.03 | locus YBR009C, strain hhf1, active compounds read low 1.04 and 1.01 and 1.02 | locus YBR023C, strain chs3, active compounds read low 1.02 and 1.01 | locus YBR171W, strain sec66, active compounds read low 1.03 and 1.02 | locus YBR231C, strain swc5, active compounds read low 1.02 | locus YBR279W, strain paf1, active compounds read low 1.02 and 1.01 | locus YCL011C, strain gbp2, active compounds read low 1.02 and 1.01 | locus YCL016C, strain dcc1, active compounds read low 1.01 | locus YCL061C, strain MRC1, active compounds read low 1.02 and 1.01 | locus YCL069W, strain vba3, active compounds read low 1.02 and 1.01 | locus YCR088W, strain abp1, active compounds read low 1.02 and 1.01 | locus YDL005C, strain med2, active compounds read low 1.02 and 1.01 | locus YDL040C, strain nat1, active compounds read low 1.02 | locus YDR001C, strain nth1, active compounds read low 1.02 and 1.01 | locus YDR069C, strain doa4, active compounds read low 1.02 and 1.04 | locus YDR137W, strain rgp1, active compounds read low 0.988 and 0.962 and 0.914 | locus YDR159W, strain sac3, active compounds read low 1.05 and 1.02 and 1.03 | locus YDR195W, strain ref2 0.992 and 0.996 and 1.01 | locus YDR297W, strain sur2, active compounds read low 1.02 | locus YDR334W, strain swr1, active compounds read low 1.02 and 1.01 | locus YDR335W, strain msn5, active compounds read low 1.03 and 1.02 | locus YDR392W, strain spt3, active compounds read low 1.04 and 1.02 | locus YEL003W, strain gim4, active compounds read low 1.03 and 1.02 | locus YEL037C, strain rad23, active compounds read low 1.01 and 1.02 | locus YEL061C, strain CIN8 (second series), active compounds read low 1.02 and 1.01 | locus YER015W, strain faa2, active compounds read low 1.02 | locus YER016W, strain bim1, active compounds read low 1.01 and 1.02 | locus YER111C, strain swi4, active compounds read low 1.03 and 1.02 and 1.04 | locus YER155C, strain BEM2 (second series), active compounds read low 1.03 and 1.02 and 1.04 | locus YFR010W, strain ubp6, active compounds read low 1.02 | locus YGL167C, strain pmr1, active compounds read low 1.03 and 1.01 and 1.02 | locus YGL173C, strain kem1, active compounds read low 1.04 and 1.02 and 1.03 | locus YGL227W, strain vid30, active compounds read low 1.03 and 1.01 and 1.02 | locus YGL240W, strain doc1, active compounds read low 1.02 | locus YGL253W, strain hxk2, active compounds read low 1.02 and 1.01 | locus YHR013C, strain ard1, active compounds read low 1.03 and 1.01 and 1.02 | locus YHR027C, strain rpn1, active compounds read low 1.02 and 1.01 | locus YHR142W, strain chs7, active compounds read low 1.02 and 1.01 | locus YJL092W, strain hpr5, active compounds read low 1.03 and 1.01 and 1.02 | locus YJL095W, strain BCK1 (second series), active compounds read low 1.01 and 1.02 | locus YJL115W, strain asf1, active compounds read low 1.02 and 1.01 | locus YJL129C, strain trk1, active compounds read low 1.03 and 1.02 | locus YJL154C, strain vps35, active compounds read low 1.02 and 1.01 | locus YJL164C, strain tpk1, active compounds read low 1.02 and 1.03 | locus YJL166W, strain qcr8, active compounds read low 1.03 and 1.01 and 1.02 | locus YJL187C, strain SWE1, active compounds read low 1.02 and 1.01 | locus YKL160W, strain elf1, active compounds read low 1.02 | locus YKR026C, strain gcn3, active compounds read low 1.02 and 1.03 | locus YKR091W, strain srl3, active compounds read low 1.02 and 1.03 | locus YLL001W, strain dnm1, active compounds read low 1.03 and 1.02 | locus YLL026W, active compounds read low 1.01 and 1.02 | locus YLL041C, strain sdh2, active compounds read low 1.02 and 1.01 | locus YLR027C, strain aat2, active compounds read low 1.03 and 1.01 | locus YLR221C, strain rsa3, active compounds read low 1.02 and 1.01 | locus YLR258W, strain gsy2, active compounds read low 1.02 | locus YLR262C, strain YPT6 (second series), active compounds read low 1.02 and 1.01 and 0.938 | locus YLR320W, strain mms22, active compounds read low 1.04 and 1.03 | locus YLR342W, strain FKS1, active compounds read low 1.02 | locus YLR357W, strain rsc2, active compounds read low 1.02 and 0.996 and 1.03 | locus YLR370C, strain arc18, active compounds read low 1.03 and 1 and 1.01 | locus YLR384C, strain iki3, active compounds read low 1.02 and 1.01 | locus YML120C, strain ndi1, active compounds read low 1.04 and 1.02 and 1.03 | locus YMR058W, strain fet3, active compounds read low 1.02 | locus YMR125W, strain sto1, active compounds read low 1.02 and 1.04 | locus YMR129W, active compounds read low 1.02 and 1.01 | locus YMR205C, strain PFK2, active compounds read low 1.03 and 1.02 | locus YMR231W, strain pep5, active compounds read low 1 and 1.01 | locus YNL071W, strain lat1, active compounds read low 1.02 and 1.01 | locus YNL209W, strain ssb2, active compounds read low 1.02 and 1.01 | locus YNL248C, strain rpa49, active compounds read low 1.02 and 1.01 | locus YNL322C, strain KRE1 (second series), active compounds read low 1.01 and 1.02 | locus YNR049C, strain mso1, active compounds read low 1.02 and 1.01 and 1.03 | locus YOR001W, strain rrp6, active compounds read low 1.03 and 1.02 | locus YOR070C, strain gyp1, active compounds read low 1.02 and 1.01 | locus YOR080W, strain dia2, active compounds read low 1.03 and 1.02 | locus YOR083W, strain WHI5, active compounds read low 1.02 and 1.01 | locus YOR106W, strain vam3, active compounds read low 1.02 | locus YOR265W, strain rbl2, active compounds read low 1.01 and 1.02 | locus YOR270C, strain vph1, active compounds read low 1.02 and 1.04 and 1.03 | locus YOR290C, strain snf2, active compounds read low 1.02 | locus YPL051W, strain arl3, active compounds read low 1.01 | locus YPL078C, strain atp4, active compounds read low 1.02 | locus YPL106C, strain sse1, active compounds read low 0.998 and 1 and 1.02 | locus YPL240C, strain hsp82, active compounds read low 1 and 1.02
